Experimental findings from PubChem BioAssay (NCI) are described below.

Each structure is given as a SMILES string. The panel holds about 83,000 compounds, 20% with a hit somewhere; the sample as a whole holds those more often.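 Treatment: one concentration, 48 hours, 96-well format. Scoring: percent growth, with anything below 10 considered active.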 Unmarked numbers belong to inactive results. Active and inactive are the calls of the source.

Assay in all cases: NCI-60 one-dose screen, 48 h (100 = growth as untreated, 0 = no growth, -100 = all killed)
Holding throughout (conditions): 10 µM unless noted

The subject of assay [1] is DU-145 prostate.
Assay [2] deals with K-562 leukemia.
Assay [3] relates to MALME-3M melanoma.
Assay [4] deals with MDA-MB-231 breast.
The test system of assay [5] is RXF 393 renal.
Assay [6] has as its system SF-268 CNS.
In assay [7] the test system is SF-295 CNS.
The subject of assay [8] is SF-539 CNS.
The subject of assay [9] is UACC-257 melanoma.
In assay [10] the test system is M14 melanoma.
Assay [11] deals with HCT-15 colon.
The subject of assay [12] is HT29 colon.
The subject of assay [13] is SNB-75 CNS.
Assay [14] deals with SNB-19 CNS.
Assay [15] has as its system U251 CNS.
Assay [16] deals with PC-3 prostate.
For assay [17], the system named is SK-MEL-5 melanoma.
Assay [18] relates to UACC-62 melanoma.
The test system of assay [19] is LOX IMVI melanoma.
For assay [20], the system named is SK-MEL-28 melanoma.

Regarding `Cc1ccc(S(=O)(=O)NCC[C@@H]2C[C@H]2c2cc3ccccc3s2)cc1`, the growth was 101% in [1]; 85.1% in assay [2]; 99.8% in assay [3]; 92.5% in [4]; 103% in assay [5]; 93.3% in [6]. The growth was 103% in assay [7]; 98.3% in [8]; 108% in assay [9]; 108% in assay [10]; 101% in assay [11]; 107% in assay [12]. In addition, the growth is 82.7% in assay [13]; 95.6% in assay [14]; 98.6% in assay [15]; 99.8% in assay [16]; 102% in [17]; 68.1% in [18]. In addition, the figures for the growth in [19] and in [20] were 96.7% and 105%, respectively.
On to `COc1cc(C2CC(=O)Nc3c2c(C)nn3-c2nc3ccccc3[nH]2)c(OC)c(OC)c1OC` (stereo not given), for which the growth was 53.8% in assay [1]; 20.5% in assay [2]; 55.1% in assay [3]; 72.3% in assay [4]; 61.5% in assay [5]; 50.9% in [6]. Moreover, the growth in assay [7] was 19.8%; in assay [8] it was 63.7%; in assay [9] it was 60.6%; in [10], 17%; in [11], 33%; in [12] it was 80.7%. The growth in [13] is 1.94% (active); in [14] it was 62.9%; in [15] it was 42%; in assay [16] it was 51.9%; in assay [17], 46.7%; in assay [18], 40.7%. Besides, the growth was 67.7% in assay [19] and 72.3% in assay [20].
As for `CN(Cc1cnc2nc(N)nc(N)c2n1)c1ccc(C(=O)N[C@@H](CCc2nn[nH]n2)c2nn[nH]n2)cc1`, the growth in assay [1] was 32.8%; in [2], 18.1%; in assay [3] it was 68.9%; in [4], 111%; in [5], 71.1%; in assay [6], 39%. Besides, the growth in assay [7] is 40.8%; in assay [8] it was 46.6%; in assay [9] it was 55.8%; in assay [10] it was 29.8%; in assay [11], 25.2%; in assay [12] it was 27%. The growth in [13] is 76.6%; in assay [14] it was 53.4%; in assay [15] it was 50.6%; in assay [16], 32.6%; in [17], 41.2%; in assay [18] it was 21.5%. In addition, the growth is 16.1% in [19] and 103% in assay [20].
As to `CN(C)c1ccc(/C=C/C(=O)c2cccc(Nc3nc(Nc4ccccc4)nc(Nc4ccccc4)n3)c2)cc1`, the growth in assay [1] is 99.4%; in [2] it was 67.7%; in assay [3], 88.2%; in assay [4] it was 81.8%; in assay [5] it was 77.5%; in [6] it was 97.2%. Moreover, the growth is 129% in assay [7]; 87.9% in assay [8]; 110% in assay [9]; 91.5% in [10]; 80.5% in assay [11]; 53.8% in [12]. Further, the growth is 5.3% (active) in [13]; 99.1% in assay [14]; 91.5% in assay [15]; 81.7% in [16]; 69.5% in assay [17]; 91.2% in [18]. Also, the growth in assay [19] is 88.7%; in assay [20] it was 75%.
Consider `N=c1sc(Cc2ccc(Cl)cc2)cn1CC(=O)c1ccc(F)cc1`, for which the growth is 78.3% in assay [1]; 25.6% in [2]; 87.4% in [3]; 79.7% in [4]; 82.3% in assay [5]; 81.8% in [6]. Besides, the growth is 64.7% in [7]; 85.5% in [8]; 77.5% in assay [9]; 43.1% in assay [10]; 50.4% in assay [11]; 70.6% in assay [12]. Further, the growth is 90.3% in assay [13]; 88% in assay [14]; 79.4% in assay [15]; 75.5% in assay [16]; 62.7% in assay [17]; 9.38% (active) in [18]. For the same molecule, the growth in [19] is 33.2%; in assay [20], 87.6%.
In the case of `O=C(COc1ccc(/C=C2\Oc3ccccc3C2=O)cc1)Nc1nc2ccccc2s1`, the growth in assay [1] was -74.8% (active); in assay [2], 27.9%; in assay [3], 24.5%; in [4], 44.8%; in [5], 14.2%; in assay [6], 13.4%. In addition, the growth in [7] was 628%; in assay [8], -88.3% (active); in assay [9], 110%; in [10] it was 95.4%; in [11], 98.2%; in assay [12], 93.2%. Moreover, the growth in assay [13] was -16.2% (active); in assay [14], 92.4%; in [15], 4.73% (active); in assay [16], 13.7%; in [17] it was 95.6%; in assay [18] it was 82.4%. In addition, the values for the growth in assay [19] and in assay [20] were -71.7% (active) and 137%, respectively.
Consider `NC[C@H](O)c1ccc(O)c(O)c1`, for which the growth is 106% in [1]; 106% in assay [2]; 111% in assay [3]; 78.8% in assay [4]; 117% in assay [5]; 112% in [6]. In addition, the growth is 123% in assay [7]; 92% in assay [8]; 109% in [9]; 95.9% in assay [10]; 104% in [11]; 102% in assay [12]. In addition, the growth is 120% in [13]; 112% in assay [14]; 106% in assay [15]; 99.7% in assay [16]; 104% in assay [17]; 102% in [18]. Also, the growth in assay [19] was 94.2%; in assay [20] it was 116%.
Regarding `C[C@@]1(CCC#N)[C@H]2CC[C@@H]3[C@H]4[C@H](C(=O)/C=C/c5cccnc5)CC[C@]4(C#N)CC[C@@]3(C)[C@]2(C)CC[C@H]1C(=O)/C=C/c1cccnc1`, the growth in [1] is 81.5%; in [2], 23.2%; in assay [3] it was 109%; in [4], 93.4%; in assay [5] it was 69.7%; in assay [6], 61.7%. For the same molecule, the growth is 100% in assay [7]; 83.7% in [8]; 67.5% in assay [9]; 74.7% in assay [10]; 31.5% in assay [11]; 24.1% in assay [12]. Further, the growth is 72.7% in assay [13]; 86.9% in assay [14]; 64.1% in [15]; 65% in assay [16]; 77.3% in assay [17]; 52.4% in assay [18]. The growth in assay [19] is 17.5%; in [20] it was 97.3%.
On to `COc1ccc2[nH]c(O)c(/C=c3/cc4c(c(-c5cc(OC)c(OC)c(OC)c5)n3)=Nc3ccccc3-4)c2c1`, for which the growth in assay [1] was 73.9%; in assay [2], 31.7%; in assay [3] it was 94.8%; in assay [4] it was 31.7%; in assay [5], 43.1%; in assay [6], 72.9%. Also, the growth in assay [7] was 76.9%; in [8] it was 84.1%; in [9], 88.5%; in [10] it was 49.2%; in [11] it was 46.8%; in assay [12], 35%. Besides, the growth in [13] is 78.8%; in assay [14], 84.4%; in assay [15], 61.4%; in assay [16] it was 44.7%; in assay [17] it was 52.2%; in assay [18], 80.7%. Besides, the figures for the growth in [19] and in [20] were 64.8% and 83.1%, respectively.
In the case of `COC(=O)[C@]12CC[C@@H](C)[C@H](C)[C@@H]1C1=CC[C@@H]3[C@@]4(C)C(C=O)=C[C@@](C)(COC(=O)c5ccco5)[C@@H]4C(=O)C[C@@]3(C)[C@]1(C)CC2`, the growth is 42% in assay [1]; 22.7% in [2]; -17% (active) in assay [3]; 39.4% in assay [4]; 47.6% in assay [5]; 44.9% in assay [6]. Further, the growth is 34.4% in assay [7]; 57.7% in assay [8]; -38.9% (active) in assay [9]; 6.34% (active) in assay [10]; 25.2% in [11]; 29.9% in [12]. For the same molecule, the growth in assay [13] was 34.8%; in [14], 39.7%; in assay [15] it was 33.9%; in assay [16], 11.1%; in [17] it was -84.8% (active); in assay [18], -23.8% (active). Besides, the growth in assay [19] is 26.6%; in [20] it was 24.9%.
For the molecule `C=CCNc1nc(NN2C(=O)c3cccc4cccc(c34)C2=O)nc(-n2cnc3ccccc32)n1`, the growth is 97.9% in assay [1]; 9.94% (active) in [2]; 93.5% in assay [3]; 68.3% in [4]; 50.3% in [5]; 65% in assay [6]. For the same molecule, the growth in assay [7] was 76.5%; in assay [8], 50.4%; in assay [9], 102%; in assay [10], 97.9%; in [11] it was 66.7%; in assay [12], 88.9%. In addition, the growth in [13] was 39.2%; in [14] it was 83.7%; in assay [15], 63.3%; in assay [16], 67.1%; in assay [17] it was 64.9%; in assay [18] it was 77.2%. For the same molecule, the growth in assay [19] is 77.8%; in [20] it was 103%.
On to `O=c1c2cc(F)ccc2sc2c(NCCCN3CCCC3)nc3ccccc3c12`, for which the growth in assay [1] was 60.1%; in assay [2], -29.7% (active); in assay [3], 26.5%; in assay [4], 21.1%; in [5], 22.7%; in [6], 47.6%. In addition, the growth in assay [7] is 55.1%; in assay [8], 65.3%; in assay [9], 54.2%; in [10], -64.2% (active); in assay [11], 7.59% (active); in assay [12], 5.1% (active). Besides, the growth in assay [13] was 21.5%; in assay [14] it was 53.6%; in assay [15], 33.2%; in assay [16], 43.8%; in assay [17], 58.8%; in assay [18] it was -75.9% (active). The results for the growth in assay [19] and in assay [20] were -87.1% (active) and -52.8% (active), respectively.
As for `CN1C(=O)N(C)C2C1NN=c1s/c(=C\c3ccccc3)c(=O)n12` (stereo not given), the growth in [1] was 55%; in assay [2], 20.3%; in assay [3] it was 51.3%; in assay [4], 68.9%; in assay [5], 54.7%; in assay [6] it was 57.8%. For the same molecule, the growth was 34% in assay [7]; 45.1% in [8]; 54% in assay [9]; 31% in assay [10]; 27.1% in [11]; 77.8% in [12]. Further, the growth is 11.5% in assay [13]; 45.4% in [14]; 42.1% in assay [15]; 28.2% in assay [16]; 41% in [17]; 42.2% in [18]. Besides, the growth in assay [19] was 44.6%; in assay [20], 63.2%.
As for `C=CC(=O)Nc1cccc(Oc2nccc(Nc3nnc(C4CC4)s3)n2)c1`, the growth in assay [1] was 94.5%; in assay [2], 81.9%; in assay [3], 111%; in assay [4], 67.1%; in [5] it was 86.1%; in assay [6], 89.8%. Also, the growth in assay [7] was 104%; in [8], 89.1%; in [9], 105%; in assay [10], 113%; in assay [11] it was 91.5%; in assay [12] it was 96.8%. Moreover, the growth in [13] was 71.4%; in assay [14], 82.7%; in assay [15], 94.1%; in assay [16] it was 91.7%; in [17], 89.5%; in assay [18], 95.6%. In addition, the growth was 89.6% in assay [19] and 98.8% in assay [20].
